Measured values taken from PubChem BioAssay AID435026 (Broad Institute, 2010).
Among all 1,000 compounds or so, about 410 (41%) were called active. The set was probably picked from earlier hits. Not all results are given here. A number with no mark means an inactive call.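 How the source made its calls: active means fitted half-maximal inhibitory concentration no more than tenfold above the top dose tested; inconclusive means flat fit with 30 to 70% activity, or poor fit; inactive means half-maximal concentration beyond tenfold above the top dose.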

Experiment: YIC intramolecular FRET probe signal interference, dose response, counter-screen for RanGTP-importin-beta inhibitor project, biochemical, fluorescence FRET (AID 435026)
Settings: Purified YIC probe, intramolecular FRET ratio YFP/CFP

Structure (SMILES)	IC50
COc1ccc(CCn2c(=N)c(C(=O)NCc3ccco3)cc3c(=O)n4cccc(C)c4nc32)cc1	50.2 µM (active)
CC(OC(=O)CNC(=O)c1cccc(F)c1)C(=O)NC1CCCCC1C (configuration not stated)	> 50 µM
COc1ccc(C(=O)Cc2cnn(-c3ccccc3)c2)c(O)c1	> 50 µM
CC(C)C1C2=C(CC(C)(C)CC2=O)ON1c1ccccc1 (configuration not stated)	> 50 µM
CCOc1ccc(N=Cc2c(O)n(-c3cccc(C)n3)c(=O)c3ccccc23)cc1	34.7 µM (active)
Cc1cc(O)ccc1NC1=CC(=O)CC(C)(C)C1	> 50 µM
COc1cccc(C(=O)c2cc3ccc(O)cc3oc2=O)c1	28.1 µM (active)
O=C(Nc1ccccc1-c1ccccc1)c1cccs1	> 50 µM
CCCC(C)c1nnc(NC(=O)C2CC(=O)N(c3ccc(OCC)cc3)C2)s1 (configuration not stated)	> 50 µM
CN1CCN(c2cc(=O)n(-c3ccc(Cl)cc3)c(=O)[nH]2)CC1	> 50 µM
OCCNCc1cccc(OCc2ccccc2Cl)c1	> 50 µM
C/C(=N\N)c1c(-c2ccccc2)c2cc(Br)ccc2[nH]c1=O	> 50 µM
Cc1ccc(-n2c(=O)c(C#N)cc3c(=O)n4ccccc4nc32)cc1C	1.78 µM (active)
N#C/C(=C/c1ccc(N2CCCCC2)o1)C(=O)NCCc1c[nH]c2ccccc12	0.753 µM (active)
CCN(CC(=O)Nc1cccc(S(=O)(=O)N2CCCCC2)c1)Cc1ccccc1	> 50 µM
CNC(=O)c1cc2c(ccc3ccccc32)oc1=N	7.06 µM (active)
COC(=O)c1cc2c(ccn2C)n1C	> 50 µM
COC(=O)c1ccc2c(C(C)(C)O)c(C(C)(C)O)[nH]c2c1	> 50 µM
CCn1c2ccccc2c2cc(NC(=O)CNC)ccc21	> 50 µM
CC(=O)c1cc(C#N)c(N2CC(C)OC(C)C2)nc1C (configuration not stated)	> 50 µM
COc1cc(SC)ccc1C(=O)Nc1nc(C)cs1	> 50 µM
Oc1c(CN2CCN(c3ccc(F)cc3)CC2)cc(Cl)c2cccnc12	> 50 µM
CC(=O)c1ccc(-c2ccc(Cn3c(C)nc4cc(N)c(C)nc43)cc2)cc1	> 50 µM
COc1ccc(C(=O)C[n+]2ccc(N)c(C)c2C)cc1	> 50 µM
CCN(CC)c1nc(-c2ccccc2)cc(C(F)(F)F)c1C#N	9.38 µM (active)
CCOC(=O)c1oc2c(CN3CCN(CCO)CC3)c(O)c(CC)cc2c(=O)c1-c1nc2ccccc2s1	29.2 µM (active)
N#Cc1c(N)n(CCOC(=O)c2ccc(Cl)cc2)c2nc3ccccc3nc12	3.73 µM (active)
